Here are results for three compounds from the supplement of paper PMC13380429.

Values without a mark were called inactive.

For the experiment, the system named is Vero E6 infected with SARS-CoV-2. The experiment in a line: SARS-CoV-2 infection rate relative to infected DMSO; higher = more infection, active = 60 or less. Conditions: 24 h.
Turning to `Cc1ncc(C[n+]2csc(CCO)c2C)c(N)n1` [thiamine] (10 µM), the SARS-CoV-2 infection rate is 96.5%.

For the compound `CN1C(=O)C(F)=C[C@]2(C)[C@H]3CC[C@]4(C)[C@@H](C(=O)NCc5nc6cccnc6[nH]5)CC[C@H]4[C@@H]3CC[C@@H]12` (10 µM), the SARS-CoV-2 infection rate is 100%.

With `OC[C@H]1NCC[C@@H](O)[C@@H]1O` [fagomine] (10 µM), the SARS-CoV-2 infection rate was 105%.
